From PubChem
GPR151 ag: activators of human GPR151, primary screen, cell-based, PathHunter beta-arrestin, luminescence; G-protein coupled receptor 151 (Homo sapiens), Q8TDV0; PathHunter beta-arrestin GPR151 cells; activation, % at 11.2 µM; 1% of 650,000 active; AID 1508602, 2020; in the data active = activation above about 4.9%;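 note: 0% = median of compound wells and 100% = cells with positive control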
Target sequence (Q8TDV0 whole entry, looked up): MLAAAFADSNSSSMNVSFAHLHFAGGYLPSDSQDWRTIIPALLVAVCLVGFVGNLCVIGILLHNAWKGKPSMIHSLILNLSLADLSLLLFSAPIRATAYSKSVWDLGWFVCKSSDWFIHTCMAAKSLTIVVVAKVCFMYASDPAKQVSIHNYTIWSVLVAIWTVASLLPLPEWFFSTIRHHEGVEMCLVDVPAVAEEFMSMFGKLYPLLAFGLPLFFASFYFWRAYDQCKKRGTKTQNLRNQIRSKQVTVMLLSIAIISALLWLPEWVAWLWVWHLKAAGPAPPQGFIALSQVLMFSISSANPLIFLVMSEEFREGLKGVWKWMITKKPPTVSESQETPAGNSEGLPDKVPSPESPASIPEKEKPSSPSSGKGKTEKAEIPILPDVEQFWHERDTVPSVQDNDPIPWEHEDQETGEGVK
TEAD-YAP inh: TEAD-YAP interaction inhibition, primary screen, TEAD-YAP interaction inhibitor project, luminescence, HEK-TIYL cells; inhibition, % at 9.12 µM; AID 1259422, 2018; TEAD-Gal4/YAP UAS-luciferase luminescence; 1.4% of 640,000 active; in the data active = inhibition above about 32%;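 note: 0% = median of test compound wells and 100% = reference inhibitor wells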
FBW7 activator: FBW7 E3 ligase activators, primary screen, biochemical, AlphaScreen, human | F-box/WD repeat-containing protein 7 (Homo sapiens), Q969H0 | AlphaScreen FBW7–phospho-cyclin E peptide binding, activator screen | normalized activity (activation), % at 26.1 µM | 0.13% of 650,000 active | AID 1259310, 2017; in the data active = normalized activity above about 1.9%;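 note: purified mutant Fbw7 with reduced substrate affinity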
MITF primary: MITF inhibitors, primary screen, biochemical, AlphaScreen, human; Microphthalmia-associated transcription factor (Homo sapiens), O75030; AlphaScreen MITF homodimerization, bead proximity signal; inhibition, % at 2.6 µM; 0.91% of 650,000 active; AID 1259374, 2018; in the data active = inhibition above about 50%;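 note: 0% = vehicle wells with protein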
Numbers without * were called inactive. Compounds with a hit are over-represented: about 3.5% of the library has one in this group of screens.

SMILES	GPR151 ag	TEAD-YAP inh	FBW7 activator	MITF primary
CCOC(=O)c1cnc2c(C)cc(Cl)cc2c1Nc1ccc(O)cc1	-0.9	-0.2	0.0	0.0
Cc1sc(NC(=O)CN(C(=O)c2ccccc2)C2CCCC2)c(C(N)=O)c1C	-1.4	41.2*	0.0	10.7
COCCNc1cc(-c2ccccn2)nc(-c2ccccc2)n1	-0.6	17.3	-0.1	1.1
N#CCCN(CCC#N)C(=O)Cc1ccc(Br)cc1	2.5	6.5	1.0	11.7
CN(C)c1ccc(/C=N/NC(=O)c2cc(O)cc(O)c2)cc1	-1.6	2.1	0.7	21.7
COc1cc(C(Nc2cccc(C)n2)c2ccc3ccc(C)nc3c2O)cc(OC)c1O (stereo not drawn)	2.2	33.0*	-0.3	3.5
Cc1ccc(C)c(N2CCN(CCCNC(=O)Cn3ncc4ccccc43)CC2)c1	-0.5	1.9	0.1	-9.1
CC(=O)c1c(C)[nH]c(C(=O)CN(C)Cc2c(F)cccc2Cl)c1C	0.3	48.6*	-0.2	6.4
CC1C/C(=C/c2ccccn2)C(=O)/C(=C/c2ccccn2)C1 (stereo not drawn)	1.2	79.9*	-0.4	0.9
COc1cc(C(Nc2cc(C)ccn2)c2ccc3ccc(C)nc3c2O)cc(OC)c1OC (stereo not drawn)	0.9	67.6*	-0.2	20.8
Cc1ccc2c(c1)C(c1ccccc1)CC(C)N2C(=O)c1ccco1 (stereo not drawn)	0.2	50.5*	0.0	-0.9
COc1cc(C(=O)Nc2ncc(Cc3ccc(Cl)cc3)s2)cc(OC)c1OC	0.4	58.5*	-0.1	-3.3
Cc1cc(/C=N/NC(=O)c2cccc(N(C)C)c2)c(C)n1-c1cc(C(=O)O)cc(C(=O)O)c1	-0.7	-26.0	-0.3	51.8*
N#Cc1sc2nccc(Nc3ccccc3)c2c1N	0.1	33.9*	0.1	5.8
COC(=O)COc1ccc(-c2nc3ccccc3s2)cc1OC	-2.3	2.1	-0.1	-7.1
Cc1cc(/C=N/Nc2nc3ccccc3s2)c(C)n1C1CC1	-0.7	57.4*	-0.1	15.6
COc1ccc(C2CC(=O)C=C(Nc3ccc(OC)c(OC)c3)C2)cc1 (stereo not drawn)	-0.1	-13.8	0.0	-1.6
COc1ccc(C2=CC(c3cccc(C)c3)n3ncnc3N2)cc1 (stereo not drawn)	0.0	46.0*	-0.2	1.4
CC(C)(C)CNC(=O)c1c(-c2ccccc2)nc2ccccn12	0.1	-14.2	0.1	10.1
O=C(CSCc1ccccc1Cl)NCc1cccs1	0.5	-58.2	0.1	3.0
Cc1ccc(C(=O)Oc2cc(N)n(S(=O)(=O)c3ccc(C)cc3)n2)cc1	1.1	-12.8	0.2	10.3
O=C(O)c1ccc(CNCc2cccnc2)s1	-0.3	5.2	0.0	-2.4
O=C(N/N=C/C1CC2CCC1C2)c1ccc([N+](=O)[O-])cc1 (stereo not drawn)	-1.0	10.2	0.0	13.7
CC(C)Oc1ccc(Br)cc1C(=O)N/N=C/c1ccc(O)cc1	0.2	2.9	-0.1	-3.1
Nc1ncnc(N/N=C/c2cccnc2)c1[N+](=O)[O-]	-3.1	20.0	-0.5	-1.0
SMILES	GPR151 ag	TEAD-YAP inh	FBW7 activator	MITF primary
COc1cc(/C=C/C(=O)c2ccccc2OC)ccc1OCC#N	0.9	58.4*	-0.1	9.7
CC(C(=O)Nc1ccc(Cl)cn1)N1Cc2ccccc2C1=O (stereo not drawn)	-0.8	84.6*	0.2	-10.6
CC(C)n1cc(-c2cnc3ccccc3n2)cn1	-8.4	71.6*	-0.2	-1.2
O=C(O)c1ccc2c(c1)C1C=CCC1C(C(=O)O)N2 (stereo not drawn)	-0.4	5.4	-0.8	25.0
Cc1c(C(=O)Nc2cnc3ccccc3c2)sc2ncn(CC(=O)N3CCCCC3)c(=O)c12	-0.1	-45.0	0.0	14.5
COCCNc1ccc2ncc(-c3cccc(N(C)C)c3)n2n1	-0.2	15.7	-0.6	10.2
COc1ccc(Nc2ccnc3c(-c4ccc(N)cc4)cnn23)cn1	0.3	37.4*	-0.4	17.0
Cc1ccc(NC(=O)c2ccc3c(c2)C(=O)N(N2C(=O)c4ccccc4C2=O)C3=O)cc1C	-0.1	2.7	0.8	8.8
Fc1ccc(-c2cc(NC3CC3)nc(-c3ccccn3)n2)cc1	-2.6	90.0*	-0.7	-2.8
COc1cc(NS(=O)(=O)c2ccc(Cl)cc2)c(OC)cc1Br	0.1	33.5*	-0.1	20.7
NC(=O)c1ccccc1NC(=O)c1ccc(CN2CCOCC2)cc1	-0.1	36.1*	-0.2	24.0
CCOc1cccc(C2C(C(=O)OCCSCC)=C(C)NC3=C2C(=O)C(C(=O)OC)C(C)C3)c1 (stereo not drawn)	-0.2	-18.9	1.9*	14.3
Oc1c(C(Nc2cccc(C(F)(F)F)c2)c2cccnc2)ccc2cccnc12 (stereo not drawn)	1.0	14.8	-2.0	65.0*
O=C(Nc1nccs1)c1cn(-c2ccccc2)nc1-c1cccnc1	1.8	37.9*	-0.1	-2.3
CC1=C/C(=N\S(=O)(=O)c2ccc(C)cc2)C=CC1=O	0.8	1.7	0.1	70.5*
N#Cc1c(/N=C/c2ccc(O)cc2O)sc2c1CCCC2	0.9	61.4*	-0.1	5.0
COc1cc(Nc2nc3c(Nc4ccccc4)ncnc3n2C(C)C)cc(OC)c1OC	-3.5	38.1*	-0.1	4.5
O=C(N/N=C/c1cccc(O)c1)c1n[nH]c2c1CCC2	-5.5	46.2*	0.1	11.1
COCCNc1ccc2ncc(-c3cccc(F)c3)n2n1	1.9	25.6	-0.5	9.5
O=C(c1cccnc1)N1CCN(Cc2ccc([N+](=O)[O-])cc2)CC1	-0.1	0.6	-0.2	-13.8
Cc1ccc(-c2noc(CCC(=O)Nc3ccc(C)cc3C)n2)cc1	0.3	-5.8	-0.2	2.1
O=C(Nc1ccc2[nH]ncc2c1)c1ccnc(O[C@@H]2CCCN(Cc3ccccc3)C2)c1	-0.2	11.8	0.2	3.9
O=C1NC(=O)N(Cc2ccco2)C(=O)/C1=C\C=C\c1ccccc1	0.0	6.2	0.0	54.1*
CCN(CC)c1ccc2cc(-c3nc(C)cs3)c(=O)oc2c1	-3.7	94.4*	3.4*	-22.7
COc1ccc2c(c1)cc(C)c1nn(Cc3cccnc3)c(=O)n12	-0.2	-5.1	0.2	-0.6
SMILES	GPR151 ag	TEAD-YAP inh	FBW7 activator	MITF primary
COc1ccc(-c2nnc3n2N=C(c2ccccc2)CS3)cc1	-1.2	-0.4	0.2	14.3
COCCn1c(SCc2ccc(F)cc2)nc2c([nH]c3ccccc32)c1=O	0.7	-7.6	-0.1	4.9
Cc1cccc(N2CCN(C(=O)c3ccncc3)CC2)c1C	-2.1	50.2*	0.1	13.0
Cc1cnc(Nc2nc3ccccc3n2C)nc1NCc1ccccc1	-0.2	42.3*	0.7	10.2
Cn1c(SCC2CCCCO2)nnc1-c1ccccc1 (stereo not drawn)	-0.3	-32.8	-0.1	-5.5
COc1ccc(S(=O)(=O)Oc2ccccc2NC(C)=O)cc1C	1.4	44.8*	0.1	-6.7
c1ccc(Nc2nc(-c3ccc(N4CCOCC4)nc3)nc3c2ncn3-c2ccsc2)cc1	-1.1	9.9	0.1	15.0
